FBA Mtb inh – inhibits M. tuberculosis FBA enzyme; purified M. tuberculosis FBA, fluorescence read-out; hit rate 2.3% among 360,000; inhibition, % at 1 µM; AID 588726; P9WQA3; in the data active means inhibition above about 27%;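 further: 0% = vehicle and 100% = reference inhibitor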
Target sequence (P9WQA3 whole entry, looked up): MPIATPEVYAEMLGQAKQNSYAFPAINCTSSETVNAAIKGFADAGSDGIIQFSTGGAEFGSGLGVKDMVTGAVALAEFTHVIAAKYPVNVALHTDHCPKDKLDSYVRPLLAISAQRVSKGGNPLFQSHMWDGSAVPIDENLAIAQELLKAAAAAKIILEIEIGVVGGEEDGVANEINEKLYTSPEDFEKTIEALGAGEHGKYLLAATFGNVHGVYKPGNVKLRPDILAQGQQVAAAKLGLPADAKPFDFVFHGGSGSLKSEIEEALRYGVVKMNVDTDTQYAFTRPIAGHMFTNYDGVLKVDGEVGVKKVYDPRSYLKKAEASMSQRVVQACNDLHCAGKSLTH
Vc quorum ag – inducers of Vibrio cholerae quorum light production without autoinducers; V. cholerae BH1578 lux reporter, luminescence, 6 h; activation, % at 18.7 µM; hit rate 0.16% among 350,000; in the data active means activation mostly above about 9.7%, no sharp cut-off
Rv3671c protease – Rv3671c (M. tuberculosis) protease inhibition. P9WHR9. inhibition, % at 5.96 µM. hit rate 0.048% among 320,000; in the data active means inhibition above about 38%;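 further: extracellular domain of Rv3671c used as enzyme; 0% = enzyme with DMSO and 100% = no enzyme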
UGM FP inh – inhibitors of M. tuberculosis UDP-galactopyranose mutase. P9WIQ1. hit rate 0.06% among 320,000. purified UGM, fluorescence polarization probe displacement. inhibition, % at 10 µM. AID 504406; in the data active means inhibition above about 10%, passing the limit was not always enough
GDH-TPI counter – counter-screen for M. tuberculosis FBA inhibitors: GDH-TPI coupled enzymes; GDH-TPI coupled enzyme counterscreen, NADH absorbance; inhibition, % at 4.8 µM; hit rate 1.2% among 360,000; AID 588335; in the data active means inhibition above about 30%;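 further: 0% = DMSO wells and 100% = wells lacking the enzyme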
RecA splice inh – inhibitors of M. tuberculosis RecA intein splicing. P9WHJ3. cell-free RecA intein splicing, fluorescence. inhibition, % (no concentration beside the values). hit rate 0.75% among 290,000; in the data active means inhibition above about 30%;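 further: 0% = vehicle wells and 100% = reference inhibitor control wells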
The depositor's hits bear a star; i = inactive; / = no result given; + = active, no number. In the library only some 4.1% were active in any assay of this set; here they are far more common.

SMILES	FBA Mtb inh	Vc quorum ag	Rv3671c protease	UGM FP inh	GDH-TPI counter	RecA splice inh
COCCCn1c(-c2ccc(Cl)cc2)n[nH]c1=S	28*	i	2	-3	11	0
O=C(OCc1ccc(Br)cc1)c1cccc(S(=O)(=O)N2CCCC2)c1	-1	1	-6	1	1	8
COc1ccc(C(=O)N/N=C/C(Br)=C/c2ccccc2)cc1	-8	0	-10	-1	31*	-2
CCCc1cc(C(=O)Cc2nc3ccccc3s2)c(O)cc1O	19	i	-6	6	38*	-157
CCOC(=O)C1(Cc2ccc(Cl)cc2)CCN(C(C)Cc2ccc(O)c(OC)c2)CC1 (centres undefined)	0	-1	-3	-3	2	-3
CCOC(=O)c1c(C)nn(-c2ccc(NC(=O)/C=C/C(=O)O)cc2)c1C	0	-1	1	0	-2	7
COc1cccc(CC(=O)Nc2nc(-c3ccc(F)c(F)c3)cs2)c1	2	0	-27	0	5	0
O=C1c2ccccc2NC(c2ccc(O)cc2)N1c1ccccc1 (centres undefined)	15	i	1	3	6	-3
Cc1ccccc1NC(=O)Cn1c(=O)sc2ccccc21	-4	-1	0	0	-1	0
CCOC(=O)C1(C)CCN1C(=O)c1ccc2ccccc2c1 (centres undefined)	-3	-5	/	/	0	/
CCCCOC(=O)/C=C\C(=O)NC(N)=O	-1	0	-1	2	6	-1
CC1(C(=O)NS(=O)(=O)c2cccc(F)c2)CCN1C(=O)C1CCCCC1 (centres undefined)	-2	0	/	/	0	/
CC(CC(=O)c1ccccc1)=NCCCN=C(C)CC(=O)c1ccccc1	-2	i	/	/	60*	/
CCS(=O)(=O)N1Cc2ccccc2CC1C(=O)OCC(=O)Nc1ccc(C)cc1 (centres undefined)	1	-1	-8	0	117*	4
CN(CC(=O)Nc1ccc(F)c(F)c1F)C(=O)C1CCCO1 (centres undefined)	5	i	3	-3	2	0
CCCn1c(/C=C/c2ccccc2)nc2ccccc21	53*	0	0	0	38*	5
COc1ccc(C(C)(O)c2nc(-c3ccoc3)cs2)cc1 (centres undefined)	0	i	/	/	12	/
CCOCCCn1c(=S)[nH]c2cc(C(=O)NCc3ccc(F)cc3)ccc2c1=O	2	-1	2	2	11	1
CCCCNc1c(-c2ccc(-c3ccc(C(C)=O)cc3)c(OC)c2)nc2cnccn12	15	i	7	-1	34*	-77
COc1cccc(-c2cc(C(F)(F)F)c(C#N)c(=O)[nH]2)c1	+	0	-7	2	6	-16
CCC(=O)Nc1ccc2oc(-c3cccnc3)nc2c1	172*	-1	-17	2	25	2
COc1ccc(-c2coc3cc(O[C@@H]4O[C@H](CO)[C@@H](O)[C@H](O)[C@H]4O)c(OC)cc3c2=O)cc1	1	i	-1	0	9	/
Cc1nnc(SCC(=O)NCC(=O)Nc2ccc(F)c(F)c2F)n1N	-2	-1	5	-2	1	/
COc1ccc2sc(-c3ccc(S(C)(=O)=O)cc3)c(-c3ccc(SC)cc3)c2c1	12	i	-4	-3	7	/
N#Cc1c(C(F)(F)F)cc(-c2ccccc2)[nH]c1=O	+	i	-1	1	0	-13
SMILES	FBA Mtb inh	Vc quorum ag	Rv3671c protease	UGM FP inh	GDH-TPI counter	RecA splice inh
Cc1ccc(NS(=O)(=O)c2cc(C(=O)N(C)C3CCN(C)CC3)ccc2Cl)cc1Cl	-2	i	5	1	-1	/
Fc1cccc(/C=N/Nc2ccccn2)c1	-3	-1	14	0	49*	1
CCCCCC(=O)N1C[C@H](n2cc(COC(=O)c3ccccc3)nn2)[C@@H](O)C[C@@H]1c1ccc(Cl)cc1	-1	i	/	/	-1	/
CCCCN(C(=O)C1CC1)C1CCS(=O)(=O)C1 (centres undefined)	1	-1	-7	-1	-10	-2
O=C(NN=Cc1c(F)c(F)c(F)c(F)c1F)c1ccc(NS(=O)(=O)c2cccs2)cc1	-4	i	-2	-1	36*	/
CCN1C(=O)/C(=C\N(C)C)c2ccccc21	-2	/	4	0	32*	3
O=C(NN=Cc1ccc(O)cc1)c1ccccc1NS(=O)(=O)c1cccs1	4	0	3	2	37*	/
C=CCNC(=S)NNC(=O)c1ccncc1	-1	0	3	1	12	1
COCCNc1nc(N)c([N+](=O)[O-])c(NCC2CCCO2)n1 (centres undefined)	-3	i	4	0	38*	1
Cc1cc(C)n(-c2cccc(Cl)c2C#N)n1	9	0	6	-2	1	-7
COc1ccc2cc3cc(C(=O)Nc4cc(OC)c(OC)c(OC)c4)oc3nc2c1	1	i	-2	2	23	-21
COc1ccc2ccccc2c1C=NN1CCCCC1	-1	-5	/	/	13	/
Cc1ccc(C(=O)N/C(=C\c2ccc(-c3cccc([N+](=O)[O-])c3)o2)C(=O)NCCCN2CCOCC2)cc1	0	i	5	-1	47*	-2
O=C1OC(Cc2ccccn2)C(=O)C1=C1SCCS1 (centres undefined)	-3	-1	-1	0	41*	-5
CN(C)CCCN(C(=O)c1cc2cc([N+](=O)[O-])ccc2s1)c1nc2cc3c(cc2s1)OCCO3	1	-10	3	4	3	5
CCCCCCOC(=O)c1ccc(OC(=O)c2cccnc2)cc1	-3	i	2	-2	-2	61*
Cc1c(CC(=O)N2CCC(C(N)=O)CC2)c(=O)oc2cc3c(cc12)CCC1(CCCCC1)O3	+	0	0	-2	18	2
CC(C)CC(C(=O)NC(C)(C)C)N(Cc1ccccc1Cl)C(=O)c1snc(C(N)=O)c1N (centres undefined)	6	i	/	2	11	1
CC1CN(Cc2c(O)ccc3c2oc(=O)c2ccccc23)CC(C)O1 (centres undefined)	5	i	4	2	17	-7
Cc1cc(NCc2ccco2)nc2cc(O)ccc12	124*	/	3	1	10	-54
N=C1C(c2nc3ccccc3c(=O)[nH]2)=C(O)CN1CCc1ccccc1	10	0	-3	2	8	2
O=C1/C(=C/Nc2cccc([N+](=O)[O-])c2)CCc2ccccc21	-2	0	-5	2	20	60*
